# Data from PubChem BioAssay (NCATS).
# Records with an inconclusive call do not appear. A call without a number means that no potency is given here. Calls of active or inactive are those of the source. Calls follow the shape of the dose curve; as a rule, active = well fitted inhibition curve with a large enough effect; inconclusive = small, poorly fitted or top-dose-only effect; inactive = no such curve, though single readings can be large or run the other way.
# Experiment: qHTS for Inhibitors of the Aldehyde Dehydrogenase Family (ALDH1A2, ALDH1A3, ALDH2, ALDH3A1) (AID 2061307); also: nearly all actives have a fitted effect of over 50% in size; as to potency: test system not described further here
# Settings: ALDH inhibition qHTS; series mostly up to 50.3 µM
# Potency is read from the fitted curve at half-maximal effect.
row,SMILES,Potency
1,COc1ccc(/C=C/c2onc(C)c2S(=O)(=O)N2CCC(C(=O)N3CCc4ccccc4C3)CC2)cc1,inactive
2,COc1ccc(-n2nc(C(=O)Nc3ccc(Cl)cn3)c3c4ccccc4n(C)c3c2=O)cc1,inactive
3,O=C(Nc1cc(C(F)(F)F)ccc1Cl)c1nc2ccccc2nc1N1CCCCC1,inactive
4,Cc1nn(-c2ccc(C(F)(F)F)cn2)c(C)c1CC(=O)Nc1ccc(C(N)=O)cc1,inactive
5,NNC(=O)c1ccc2ccccc2n1,inactive
6,C[S+](=O)([O-])c1ccc(-c2nnc3ccc(C(=O)NCc4cccs4)cn23)cc1,inactive
7,Cc1ccc2c(c1)/C(=C\C(=O)c1cccs1)C(=O)N2,inactive
8,O=C(c1cccc(F)c1)N1CCCC2(CCN(C(c3ccccc3)c3ccccc3)C2)C1 (stereo not given),inactive
9,CCOc1ccccc1NC(=O)c1nn(-c2ccc(OC)cc2)c(=O)c2c1c1ccccc1n2C,inactive
10,COc1ccc2c(c1)CCNC2Cc1ccc(OC)c(O)c1 (stereo not given),inactive
11,Cc1ccc2c(c1)/C(=C\C(=O)c1cccnc1)C(=O)N2,inactive
12,COCCN(C)S(=O)(=O)c1ccc(NC(=O)c2ccc(CN3CCc4ccccc4C3)cc2)cc1,inactive
13,COc1ccc(N2CCN(C(=O)c3cnc(N4CCCCC4)c4ccccc34)CC2)cc1,inactive
14,Fc1cc(Cn2cnc3ccccc32)ccc1Cl,11.2 µM (active)
15,Cc1cc(=O)n2[nH]c(NC(=O)c3ccccc3C)nc2n1,inactive
16,CCn1nc(C)c(CNc2ccc(S(N)(=O)=O)cc2C#N)c1C,inactive
17,Cn1nc(-c2ccccc2)cc1C(=O)N[C@H](Cc1ccc2ccccc2c1)C(=O)O,inactive
18,CCN(CC)S(=O)(=O)c1cccc(NC(=O)CNc2cccc(S(=O)(=O)N3CCOCC3)c2)c1,10 µM (active)
19,Oc1ccc(N2CCN(Cc3ccc(OCCCN4CCCCC4)cc3)CC2)cc1,inactive
20,NCC(=O)Nc1cc(-c2nn3c(=O)cc(N4CCNCC4)nc3s2)ccn1,inactive

row,SMILES,Potency
1,CC(=O)Nc1ccc(OCc2cn(CC(=O)c3ccc(O)cc3)nn2)cc1,inactive
2,COc1ccccc1C(=O)Nc1nc2nc(C)cc(=O)n2[nH]1,inactive
3,CNC(=O)c1cc(-c2ccc(N3CCOCC3)cc2)cc2c1OCCN2Cc1cccnc1,inactive
4,CCN1CCN(C(=S)c2ccc([N+](=O)[O-])cc2)CC1,inactive
5,O=C(NCc1ccc(F)cc1)c1nc(-c2ccc(F)cc2)c2ccccn12,inactive
6,CCc1ccc(CSc2nccn2-c2ccccc2)cc1,inactive
7,COc1ccccc1CNc1ccc(N2CCCCC2)cc1,2.52 µM (active)
8,CCN1C(=O)c2ccccc2S(=O)c2ccc(C(=O)NCc3cccc(-c4ccccc4)c3)cc21 (stereo not given),22.5 µM (active)
9,CCOc1ccc(CCNC(=O)c2cc3occc3[nH]2)cc1OCC,inactive
10,N#Cc1ccc(C(=O)Nc2nnc(C3=COCCO3)o2)cc1,inactive
11,N#CC1CCN(c2nc(Br)cs2)CC1,inactive
12,COc1ccc(OC)c(-n2c3c(cc(-c4nnn(-c5ccc(Cl)cc5)n4)c2=O)C(=O)CC(C)(C)C3)c1,5.04 µM (active)
13,COc1ccc(-n2nnc(-c3nc(-c4cccs4)no3)c2N)cc1OC,inactive
14,COc1ccc(-n2ncc3c2CCCC3NC(=O)CN(C)C)cc1 (stereo not given),inactive
15,O=C(Nc1ccc(N2CCCCC2)nc1)c1cccs1,5.04 µM (active)
16,Cc1sc(-n2nc(-c3ccccc3)c(Cc3ccc(S(N)(=O)=O)cc3)c2N)nc1C(=O)O,inactive
17,O=C(Nc1cccnc1)c1nccs1,inactive
18,O=C(O)c1csc(-n2[nH]c(-c3ccc(F)c(F)c3)cc2=O)n1,inactive
19,COc1ccc(OC)c(NC(=O)c2cccc(Nc3ncccn3)c2)c1,inactive
20,O=C(Nc1cccc(S(=O)(=O)N2CCOCC2)c1)c1cc(-c2cccnc2)nc2ccccc12,inactive
